# Assay results reported in the supplement of paper PMC3334620.
# Whole data set: some 33,000 sequences, median “E-score (-0.5 to 0.5)” near -0.012, cut for the highest 2% near 0.29. For the sample, the highest values were picked, then their nearest neighbours and some sequences at random.
# Target: T1, Ybr033w (UniProt P38073)
# T1 sequence: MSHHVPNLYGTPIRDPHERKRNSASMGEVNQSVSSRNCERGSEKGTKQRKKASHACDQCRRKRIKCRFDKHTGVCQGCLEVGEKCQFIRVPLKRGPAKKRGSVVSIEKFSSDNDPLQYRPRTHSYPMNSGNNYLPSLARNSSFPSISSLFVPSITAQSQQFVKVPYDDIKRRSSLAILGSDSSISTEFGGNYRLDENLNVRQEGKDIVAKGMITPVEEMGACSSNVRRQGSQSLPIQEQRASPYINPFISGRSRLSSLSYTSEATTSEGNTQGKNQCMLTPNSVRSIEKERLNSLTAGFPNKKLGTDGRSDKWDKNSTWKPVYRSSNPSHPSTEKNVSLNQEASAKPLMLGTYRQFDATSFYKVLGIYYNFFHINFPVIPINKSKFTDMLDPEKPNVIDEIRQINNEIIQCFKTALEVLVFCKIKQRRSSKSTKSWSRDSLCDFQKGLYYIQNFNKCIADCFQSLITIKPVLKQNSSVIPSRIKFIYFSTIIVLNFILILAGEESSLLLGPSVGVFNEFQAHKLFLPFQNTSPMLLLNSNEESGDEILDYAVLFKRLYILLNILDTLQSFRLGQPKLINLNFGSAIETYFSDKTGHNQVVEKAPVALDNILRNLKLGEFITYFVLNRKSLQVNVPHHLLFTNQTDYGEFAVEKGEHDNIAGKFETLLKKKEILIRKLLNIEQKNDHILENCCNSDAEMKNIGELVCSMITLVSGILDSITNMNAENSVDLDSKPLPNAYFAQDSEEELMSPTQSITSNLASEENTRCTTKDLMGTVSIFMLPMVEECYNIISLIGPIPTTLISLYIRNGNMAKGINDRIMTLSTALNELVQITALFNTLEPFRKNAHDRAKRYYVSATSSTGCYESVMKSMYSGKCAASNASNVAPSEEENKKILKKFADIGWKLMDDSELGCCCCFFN
# Test: PBM E-score (8-mer binding enrichment) (E-score (-0.5 to 0.5)); higher = stronger / more preferred TF binding
# Conditions: protein concentration: 200 nM; construct: GST-full length
# Protocol: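 Universal 'all 10-mer' protein binding microarrays (Agilent AMADID 015681) probed with GST-tagged S. cerevisiae TFs (full-length or DBD) made by in vitro transcription/translation (PURExpress), about 100-200 nM. Bound TF was detected with fluorescent anti-GST. Each ungapped 8-mer (which stands for itself and its reverse complement) is scored by the PBM enrichment score (E-score), a modified Wilcoxon-Mann-Whitney statistic from -0.5 to +0.5, computed with the Universal PBM Analysis Suite. Scale: above 0.35 generally sequence-specific binding.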
row,Sequence,PBM E-score
1,TGATAAAA,0.299
2,CTAATATC,0.196
3,GCTGCCCA,-0.153
4,AGACTGTA,-0.175
5,GACTTATA,0.293
6,AATGTGAA,0.313
7,AATCTTAC,0.137
8,GTCCTTCA,-0.0408
9,ATCCACAC,-0.00864
10,ATTCGTGG,0.0347
11,CGCCCAGA,-0.174
12,ACAATAAC,0.246
13,AAACTTCA,0.293
14,CATTCTGC,0.09
15,ATTTAGTC,0.0709
16,AGGAAATG,0.146
17,AGGGAACA,0.249
18,CAGCAGAC,-0.106
19,ACCGCACT,-0.0787
20,AATTACTA,0.234
21,CTTATTTC,0.235
22,GCGCGATA,0.181
23,CATTTCGG,-0.0324

row,Sequence,PBM E-score
1,GTGGTAGA,-0.158
2,AATTATCT,0.264
3,CCTTGGCC,-0.318
4,AGCCCACG,-0.202
5,ATTTCCGA,0.247
6,AAATTAGT,0.206
7,GACCTATA,0.189
8,TGGAACAA,0.434
9,AACAATCG,0.0843
10,CACTGATC,0.0744
11,GATCAATA,0.329
12,AAATTGTA,0.22
13,GATAATTA,0.361
14,TATTCTGA,0.0151
15,CCAAAAAA,0.332
16,AAAAGTAA,0.314
17,CGGCTATA,-0.0713
18,GTGGCTGA,-0.183
19,ATTCCGAA,0.32
20,ATATTTAG,0.321
21,AGATTTCC,0.135
22,TAATGGAA,0.184
23,AATATTTG,0.232

row,Sequence,PBM E-score
1,TAAAATCA,0.274
2,ATTCCACC,0.208
3,GTTAAGGA,0.121
4,CACTAATG,0.0973
5,TAAAACAA,0.177
6,GGATTAAC,0.441
7,ATCCGGAG,0.143
8,AATTGCCT,0.0818
9,AAATAATC,0.341
10,GTGCGCAC,0.0505
11,ACATGACC,-0.186
12,ACCCTTCA,-0.0354
13,ATCGTTAA,0.24
14,ATCCATGC,0.0934
15,CTGGAAAC,-0.0702
16,CACCGCTA,-0.0953
17,AATTGTCC,0.163
18,ATAAACAC,0.241
19,ATTTATTG,0.0954
20,AAGAATAT,0.149
21,GTAAAGTA,0.174
22,AAATACTG,0.172
23,AGCTTGCC,-0.231

row,Sequence,PBM E-score
1,ACAGCACA,0.144
2,CGTTATTC,0.175
3,ACGGAAAC,-0.12
4,ATGATTCA,0.127
5,AGCACTAT,0.0398
6,TAGGAAAA,0.229
7,GAAGATGC,-0.106
8,AATCAATC,0.0849
9,AGAGTAAG,0.126
10,GGCATAAA,0.167
11,CGCCAGAA,0.043
12,ACCTACTC,-0.0816
13,ATTATCGG,0.0549
14,AATTAACC,0.158
15,TCCACACA,0.111
16,GATATAGC,0.156
17,ATTTTCAG,0.148
18,CTATATAG,0.0604
19,AAATTAAC,0.251
20,ACTGAACC,0.00627
21,TATTTGAA,0.255
22,CCTAGCCG,-0.157
23,AATAAATA,0.378

row,Sequence,PBM E-score
1,CTCCGGAA,0.22
2,AAGATTAC,0.101
3,GCACTGTA,0.0862
4,ACTTCATG,-0.118
5,ATATAATA,0.34
6,CCCCAAAC,-0.101
7,AGAATAAA,0.312
8,GCGGATGA,0.0612
9,AGTGGTCG,-0.159
10,AGTATTTA,0.301
11,GAGCTCAC,-0.27
12,GTAGACTA,-0.131
13,GAAGCTGA,0.135
14,GCCAGTAC,-0.0841
15,GAAAAATC,0.381
16,CATATACA,0.324
17,AAAAATTC,0.228
18,GGGAAAAA,0.453
19,AATAATAC,0.245
